# Assay results from PubChem BioAssay (NCATS).
# Activity calls are given as the source filed them. The call rests on the fitted dose curve.
# How the values were obtained:
# [1] = biological target: Catechol O-methyltransferase (Homo sapiens) (UniProt P21964); assay: Confirmatory Screen for Target Class Profiling of Small Molecule Inhibitors of Methyltransferases (AID 1745852); conditions: MTase-Glo luminescence, SAH detection, recombinant enzyme; measured here: COMT max response; stronger effect = lower value; on activity change, negative = inhibition: on the % scale 0 is the no-effect control and ±100 the full control effect
# [2] = biological target: Guanidinoacetate N-methyltransferase (Homo sapiens) (UniProt Q14353); assay: as above; conditions: MTase-Glo luminescence, SAH detection, recombinant enzyme; activity change, negative = inhibition: at 57.3 µM (top of the series)
# Potency means the concentration at half of the fitted maximal effect.
# Sequence of Catechol O-methyltransferase (Homo sapiens) (P21964 whole entry, looked up): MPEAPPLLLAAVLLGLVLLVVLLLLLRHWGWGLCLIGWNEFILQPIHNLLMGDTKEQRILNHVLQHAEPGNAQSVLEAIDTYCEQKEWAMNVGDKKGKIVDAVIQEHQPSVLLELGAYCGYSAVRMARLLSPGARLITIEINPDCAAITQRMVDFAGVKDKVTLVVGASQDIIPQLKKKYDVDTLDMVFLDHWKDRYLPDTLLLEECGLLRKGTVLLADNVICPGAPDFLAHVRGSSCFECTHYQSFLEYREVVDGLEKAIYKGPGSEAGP
SMILES,activity [1] [%],Potency [2],"activity change, negative = inhibition [2] [%]"
COc1cc(/C=C(\C#N)C(=O)c2ccc(O)c(O)c2)cc(I)c1O,13.9,24.3 µM (active),
N=C(N)SCCc1cnc[nH]1,-3.06,,-1.52
C[C@](Cc1ccc(O)c(O)c1)(NN)C(=O)O,156,,0.684
CCCc1c(-c2ccc(O)cc2)nn(-c2ccc(O)cc2)c1-c1ccc(O)cc1,-7.84,43.2 µM (active),
NS(=O)(=O)c1cccc2c1c([N+](=O)[O-])cc1nc(O)c(O)nc12,-92.9,,0.0632
CN(C)C(=O)/N=N/C(=O)N(C)C,-3.94,,0.919
Brc1c(Br)c(Br)c2[nH]cnc2c1Br,-26.1,27.3 µM (active),
CC1CCN=C(N)S1 (centres undefined),4.68,,0.929
O=c1[nH]ccc2c(O)cccc12,1.23,,2.16
N#C/C(=C\c1ccc(O)c(O)c1)C(=O)NCCCNC(=O)/C(C#N)=C/c1ccc(O)c(O)c1,-50.9,4.85 µM (active),
CN1Cc2sccc2C(c2ccc(O)c(O)c2)C1 (centres undefined),138,,1.26
Nc1ccc2c3c(cccc13)C(=O)NC2=O,1.42,,4.2
NCC(O)C1CCCCCCC1 (centres undefined),-3.91,,2.24
CC[C@@H]1Cc2cc(O)ccc2C2=C1c1ccc(O)cc1C[C@H]2CC,9.67,43.2 µM (active),
Fc1ccc(CN(C2=NCCN2)c2c(Cl)cccc2Cl)cc1,-2.41,,6.96
CCN(CC)CCCCCCCCOC(=O)c1cc(OC)c(OC)c(OC)c1,8.45,,4.66
Clc1nccc2c1ccc1ccccc12,4.56,,3.35
